In the supplement of paper PMC4723716:

System: Plasmodium falciparum NF54 gametocytes
Experiment: viability index relative to DMSO control (fraction); higher = less gametocyte killing
Conditions: 12.5 µM, incubation time: 72 h
Summary of the method: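 In 384-well plates, compound at 12.5 µM was incubated for 72 hr at 37°C under low oxygen with P. falciparum NF54 gametocytes of each stage (I–V) at 0.50% gametocytemia and 1.25% hematocrit in 40 µl of serum-containing medium. Staining used 5 µl of 5 µM MitoTracker Red CMXRos for 20 min, then 5 µl was moved into 40 µl of 500 nM dye in serum-free medium and imaged after 30 min. Dividing the gametocyte particle count by the plate mean of solvent-only wells gave the viability index.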

[1] = gametocyte stage: Stage I viability index
[2] = gametocyte stage: Stage II viability index
[3] = gametocyte stage: Stage III viability index
[4] = gametocyte stage: Stage IV viability index
[5] = gametocyte stage: Stage V viability index

Row | SMILES | viability index [1] | viability index [2] | viability index [3] | viability index [4] | viability index [5]
1 | CC(C)(C)c1ccc(O)c(CNC2CCCCC2)c1 | 0.256 | 0.329 | 0.482 | 0.571 | 0.462
2 | CCOc1ccc(CCNC(=O)c2cccs2)cc1OCC | 1.14 | 0.896 | 1.1 | 0.884 | 0.593
3 | CCN(CC)CCCNc1ccnc2cc3ccccc3cc12 | 0.0594 | 0.485 | 0.972 | 0.946 | 1.1
4 | Cc1cccc(N2C(=O)C3C(C2=O)C2(c4ccccc4)C(=O)C3(c3ccccc3)C(c3ccc4c(c3)OCO4)=C2c2ccc3c(c2)OCO3)c1 (stereo not given) | 1.16 | 0.896 | 1.08 | 0.886 | 1.03
5 | COc1ccc(C=C2SC(Nc3ccccc3)=NC2=O)cc1 | 1.03 | 0.768 | 0.663 | 0.791 | 0.727
6 | OC(CNC1CCCCC1)Cn1c2ccccc2c2ccccc21 (stereo not given) | 0.0354 | 0.0493 | 0.178 | 0.277 | 0.198
7 | COc1cc(SC)ccc1C(=O)N1CCCC(C)C1 (stereo not given) | 0.982 | 0.96 | 1.17 | 1.16 | 1.18
8 | CCn1c(CN2CCN(Cc3ccccc3)CC2)nc2cc(NC(=O)c3cccs3)ccc21 | 0.701 | 0.837 | 0.924 | 0.967 | 1.05
9 | COc1cc(C(=O)Nc2ccc(-c3nc4ccccc4[nH]3)cc2)cc(OC)c1OC | 0.0918 | 0.595 | 1.01 | 0.968 | 0.701
10 | Cc1ccc(NC(=O)Nc2cccc(Cl)c2)cc1F | 0.64 | 0.599 | 0.832 | 0.827 | 0.582
11 | COc1ccccc1CNC(=O)CCn1c(=O)[nH]c2ccccc2c1=O | 0.867 | 0.898 | 0.912 | 0.951 | 0.912
12 | CCC(C)NCC(O)(c1ccc(Cl)cc1)c1ccc(Cl)cc1 (stereo not given) | 0.0354 | 0.0657 | 0.378 | 0.584 | 0.615
13 | COc1ccccc1N1C(=N)SC(=Cc2ccc(OCc3ccccc3F)cc2)C1=O | 0.669 | 0.654 | 0.661 | 0.563 | 0.403
14 | Cc1cc(C)c2nc(N3CCC(C(=O)NCCCN4CCC(N5CCCCC5)CC4)CC3)sc2c1 | 0.0166 | 0.204 | 0.455 | 0.477 | 0.352
15 | CCCN(CCC)CC(O)COc1ccccc1C(=O)Nc1ccccc1 (stereo not given) | 0.0829 | 0.175 | 0.46 | 0.593 | 0.516
16 | Cc1ccc2nc(C)cc(Nc3cccc(C(F)(F)F)c3)c2c1 | 0.325 | 0.504 | 0.803 | 0.829 | 0.857
17 | COc1ccccc1N1CCN(C(CNS(=O)(=O)c2ccc(Cl)cc2)c2cccnc2)CC1 (stereo not given) | 0.188 | 0.564 | 1.04 | 0.815 | 0.912
18 | O=C(Nc1ccc(Cl)c(Cl)c1)Nc1ccc(Cl)c(Cl)c1 | 0.0437 | 0.0241 | 0.0353 | 0.0918 | 0.104
19 | CCCCc1ccc(NS(=O)(=O)c2cc3c4c(c2)CCN4C(=O)CC3)cc1 | 0.98 | 0.982 | 0.992 | 1.12 | 1.07
20 | Cc1cc(Nc2ccc(Cl)cc2)n2nc(C(F)(F)F)nc2n1 | 0.957 | 0.975 | 1.03 | 0.97 | 1

Row | SMILES | viability index [1] | viability index [2] | viability index [3] | viability index [4] | viability index [5]
21 | CCCn1c(=N)c(C(=O)NC2CCCCC2)cc2c(=O)n3cccc(C)c3nc21 | 0.45 | 0.612 | 1.06 | 0.981 | 0.805
22 | Cc1ccc(-c2cc3nc4c(c(O)n3n2)CCCC4)cc1 | 0.537 | 0.804 | 0.894 | 0.766 | 0.857
23 | Cn1c(C(=O)c2cccc3ccccc23)nc2ccccc21 | 0.681 | 0.95 | 1.14 | 1.01 | 0.74
24 | COc1ccccc1C(=O)ON=C(N)Cc1cccc2ccccc12 | 0.0446 | 0.121 | 0.299 | 0.373 | 0.195
25 | O=C(Nc1ccc(-c2nc3cc4ccccc4cc3[nH]2)cc1)c1cccc(Br)c1 | 0.028 | 0.421 | 0.851 | 0.873 | 0.909
26 | Cc1ccc(N2C3c4ccccc4N(S(=O)(=O)c4ccc(C)cc4)C2c2ccccc2N3S(=O)(=O)c2ccc(C)cc2)cc1 | 0.687 | 0.77 | 0.928 | 0.93 | 0.978
27 | O=C(Nc1ccc(CN2CCOCC2)cc1)c1ccc(-c2ccc(Br)cc2)o1 | 0.141 | 0.543 | 0.926 | 0.787 | 1.16
28 | Cc1cc(NC(=O)c2cccc(C(F)(F)F)c2)n(-c2nc(-c3ccc4c(c3)OCO4)cs2)n1 | 1.26 | 0.943 | 1.1 | 0.951 | 0.956
29 | CC1(c2ccccc2)Nc2ccccc2-c2nc3ccccc3n21 (stereo not given) | 0.183 | 0.109 | 0.298 | 0.498 | 0.0659
30 | CCOC(=O)C1CCN(C(=O)CN2C(=O)c3ccccc3C2c2c[nH]c3ccccc23)CC1 (stereo not given) | 1.39 | 0.924 | 1.14 | 1.13 | 1.18
31 | O=C(c1ccccc1F)N(Cc1ccc(Cl)cc1)c1ccccn1 | 0.716 | 0.955 | 0.997 | 0.93 | 0.967
32 | Cc1cc(NCCN2CCCCC2)c2ccc3ccccc3c2n1 | 0.0508 | 0.404 | 0.536 | 0.495 | 0.132
33 | COCCn1c(C)nc2ccccc2c1=O | 0.825 | 0.879 | 0.733 | 0.711 | 0.418
34 | CCOC(=O)c1cnc2c(C)cccc2c1Nc1ccc(C(C)=O)cc1 | 1.16 | 0.83 | 1.06 | 1.08 | 1.03
35 | CC(C)c1ccc(CNCC(O)c2ccccc2)cc1 (stereo not given) | 0.032 | 0.118 | 0.492 | 0.568 | 0.648
36 | Cc1ccc(-c2cc(C(=O)Nc3ccc(S(=O)(=O)N4CCCCC4)cc3)[nH]n2)c(O)c1 | 0.453 | 0.939 | 0.973 | 1.09 | 0.967
37 | CSc1ccccc1C(=O)Nc1nc(-c2ccccn2)cs1 | 0.242 | 0.181 | 0.321 | 0.362 | 0.132
38 | CCc1ccc(Nc2cc(C)c3ccc(O)cc3n2)cc1 | 0.238 | 0.256 | 0.706 | 0.827 | 0.945
39 | CC(C)CNC(=O)c1c(N)n(CCc2ccccc2F)c2nc3ccccc3nc12 | 0.0398 | 0.139 | 0.662 | 0.687 | 0.769
40 | COc1cc(OC)cc(N2C(=O)N(Cc3ccc(C(C)(C)C)cc3)c3ccccc3S2(=O)=O)c1 | 1.04 | 0.96 | 1 | 0.785 | 0.662

Row | SMILES | viability index [1] | viability index [2] | viability index [3] | viability index [4] | viability index [5]
41 | O=C(CSc1ccc2nnc(-c3cccc(F)c3)n2n1)Nc1ccc2c(c1)OCO2 | 1.01 | 1.02 | 1.16 | 1.16 | 1.37
42 | C=CCc1c(C)nc2ccccc2c1O | 0.92 | 0.671 | 0.798 | 0.793 | 1.05
43 | Cc1ccc(C2CC(C(F)(F)F)n3nc(C(=O)N4CCN(C(c5ccccc5)c5ccccc5)CC4)cc3N2)cc1 (stereo not given) | 0.576 | 0.645 | 0.944 | 0.804 | 0.922
44 | O=C(NCc1ccco1)C1CCN(S(=O)(=O)c2ccc(Cl)cc2)CC1 | 0.568 | 0.802 | 1.03 | 0.942 | 1.23
45 | Cc1sc(NC(=O)c2ccco2)c(C(c2cccnc2)N2CCC(Cc3ccccc3)CC2)c1C (stereo not given) | 0.00962 | 0.0408 | 0.261 | 0.418 | 0.351
46 | O=[N+]([O-])c1ccc(C=NNc2nc3ccccc3[nH]2)cc1 | 0.0818 | 0.586 | 0.911 | 0.869 | 0.802
47 | CCOc1cc(Cl)c(C(C)NC(=O)c2cccc(OC)c2)cc1OCC (stereo not given) | 0.0343 | 0.121 | 0.143 | 0.298 | 0.231
48 | COc1cc(OC)c(N(C)C(=O)c2cc3c(s2)-c2ccccc2S(=O)(=O)C3)cc1Cl | 0.00884 | 0.00676 | 0.0212 | 0.131 | 0.022
49 | OC1=C2C(=Nc3ccccc3SC2c2ccc(Br)cc2)c2ccccc21 (stereo not given) | 0.755 | 0.751 | 1.04 | 0.801 | 0.857
50 | CNCCCNc1ccnc2cc(Cl)ccc12 | 0.0398 | 0.291 | 0.704 | 0.875 | 0.747
51 | O=C(NC1CCN(Cc2ccccc2)CC1)c1cc(-c2ccncc2)nc2ccc(Cl)cc12 | 0.601 | 0.662 | 1.08 | 0.994 | 0.791
52 | Cn1c(=O)n(C)c2cc(CNCCNc3ccnc4cc(Cl)ccc34)ccc21 | 0.49 | 0.57 | 0.597 | 0.75 | 0.494
53 | COc1ccc(-c2nonc2NC(=O)c2cccc(C)c2)cc1OC | 0.62 | 0.55 | 0.571 | 0.769 | 0.571
54 | COc1ccc2nc(N)nc(C)c2c1 | 0.353 | 0.614 | 0.685 | 0.959 | 1.04
55 | CCCCNc1nc(NC(C)(C)C)nc(NC(C)(C)C)n1 | 0.0157 | 0.0425 | 0.223 | 0.117 | 0.0649
56 | O=C1c2ccccc2C2=Nc3ccccc3SC(c3cccc(F)c3)C12 (stereo not given) | 0.857 | 0.869 | 0.868 | 0.75 | 0.844
57 | COc1cccc(Cn2c(Oc3ccccc3)nc3c2c(=O)n(C)c(=O)n3C)c1 | 0.892 | 0.853 | 0.993 | 1.06 | 1.16
58 | COc1ccc(-c2c(C)nn3c(N)c(C#N)cnc23)cc1OC | 0.0343 | 0.00676 | 0.0325 | 0.0942 | 0.0769
59 | CCOc1ccccc1CNC(=O)C1c2ccccc2C(=O)N(CC(C)C)C1c1cccs1 (stereo not given) | 0.579 | 0.549 | 0.795 | 0.793 | 1.08
60 | Cc1ccccc1OCCSc1nc2ccc(NC(=O)c3ccccc3)cc2s1 | 0.83 | 0.863 | 0.944 | 0.835 | 0.922
